Reference: PMC4336329 (PLoS ONE, 2015)
Screen size: about 310,000 compounds; about 14,000 (4.5%) showed an effect of 50% or more. Effects have a minus sign here. The list comes from a sample in which strong results are over-represented; it also holds similar structures and randomly drawn compounds.

target: human ether-à-go-go-related gene (hERG) potassium channel (human, UniProt Q12809); assay: primary screen, population patch clamp on CHO cells stably expressing hERG; higher = less effect of the substance
Sequence (Q12809 whole entry, looked up): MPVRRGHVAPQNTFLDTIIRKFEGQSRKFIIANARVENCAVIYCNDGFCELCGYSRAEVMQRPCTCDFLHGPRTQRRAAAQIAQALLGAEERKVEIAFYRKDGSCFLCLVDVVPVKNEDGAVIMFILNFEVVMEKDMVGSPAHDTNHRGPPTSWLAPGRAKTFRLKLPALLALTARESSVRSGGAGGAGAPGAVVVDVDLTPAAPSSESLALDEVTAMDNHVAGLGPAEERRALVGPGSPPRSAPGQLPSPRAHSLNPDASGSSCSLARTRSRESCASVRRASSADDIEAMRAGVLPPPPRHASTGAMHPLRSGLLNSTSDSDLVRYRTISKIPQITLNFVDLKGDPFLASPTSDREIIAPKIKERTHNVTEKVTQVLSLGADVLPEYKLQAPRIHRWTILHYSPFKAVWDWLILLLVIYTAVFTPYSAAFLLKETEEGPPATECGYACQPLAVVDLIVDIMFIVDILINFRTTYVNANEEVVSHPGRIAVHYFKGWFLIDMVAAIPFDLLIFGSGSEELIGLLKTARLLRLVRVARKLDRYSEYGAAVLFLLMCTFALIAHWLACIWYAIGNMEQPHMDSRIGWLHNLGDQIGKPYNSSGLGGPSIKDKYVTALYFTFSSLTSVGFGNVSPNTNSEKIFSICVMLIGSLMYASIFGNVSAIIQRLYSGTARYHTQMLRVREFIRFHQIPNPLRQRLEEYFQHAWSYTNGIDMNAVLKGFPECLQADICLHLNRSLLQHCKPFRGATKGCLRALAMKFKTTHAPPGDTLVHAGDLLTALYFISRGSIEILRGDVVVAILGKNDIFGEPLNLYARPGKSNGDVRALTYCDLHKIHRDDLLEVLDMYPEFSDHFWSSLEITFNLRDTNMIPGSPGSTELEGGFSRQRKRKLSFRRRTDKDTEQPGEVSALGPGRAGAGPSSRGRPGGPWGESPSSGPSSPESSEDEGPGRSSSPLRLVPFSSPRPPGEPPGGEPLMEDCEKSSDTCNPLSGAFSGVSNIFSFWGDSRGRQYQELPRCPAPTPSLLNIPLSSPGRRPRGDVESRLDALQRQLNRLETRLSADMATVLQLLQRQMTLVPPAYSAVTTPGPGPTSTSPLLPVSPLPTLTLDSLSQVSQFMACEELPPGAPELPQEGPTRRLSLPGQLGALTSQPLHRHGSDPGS
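Also: peak tail current of the secondary pulse compared with the same well before compound.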

SMILES | hERG current change (%, negative = inhibition) at 10uM [%]
Cc1ccc(Nc2c(-c3ccccn3)nc3cccc(C)n23)cc1 | 10.1
COc1ccc(-c2nnc(SCc3nnc(-c4cccs4)o3)n2CC2CCCO2)cc1 (stereo not drawn) | -32
O=c1c2ccccc2sc2ccc(NCCCN3CCOCC3)cc12 | -54.2
CCCCOc1ccc(C(=O)N/C(=C/C=C/c2ccccc2)C(=O)N2CCOCC2)cc1 | -5.66
COc1ccc(-c2cc(C(=O)N3CC(C)CC(C)C3)c3ccccc3n2)cc1 (stereo not drawn) | 5.7
Cn1c(=O)cc(SCC(=O)N2CCN(C(=O)c3ccco3)CC2)c2ccccc21 | -27.4
CCc1nc(Nc2ccccc2OC)c2oc3ccccc3c2n1.Cl | 12.5
Cc1ccc(C(=O)CCC(=O)NCc2ccc(Cl)cc2)cc1 | -8.52
CCOC(=O)C1=C(N)n2c(s/c(=C/c3ccco3)c2=O)=C(C(=O)OC)C1c1ccco1 (stereo not drawn) | -2.57
N#Cc1ccsc1NC(=O)CN1CCCCC1 | -5.6
CC(=O)c1ccc(NC(=O)CSc2nnc(-c3ccncc3)n2C2CC2)cc1 | -5.46
CCOC(=O)c1c(C)n(-c2ccc(C)cc2)c2ccc(O)c(CN(C)C)c12.Cl | -74.2
O=C(NCCc1ccccc1)C1CC(=O)N(CCc2ccccc2)C1 (stereo not drawn) | 6.57
OCCOc1ccc(CN2CCN(CCCc3ccccc3)C(CCO)C2)cc1 (stereo not drawn) | -63.3
CCn1cc(CN2CCC(n3nccc3NC(=O)c3cccc(F)c3)CC2)c(C)n1 | -2.72
Cc1csc2nc(O)c(C(=O)NCCCc3ccccc3)c(=O)n12 | -20
COC(=O)c1c(NC(=O)c2ccco2)sc2c1CCN(C(C)C)C2.Cl | -62.5
CCOc1cccc(N2C(=O)CC(N3CCN(c4nc5ccccc5s4)CC3)C2=O)c1 (stereo not drawn) | 5.09
CCc1ccc2oc(-c3cc(N=Cc4cccc(OC)c4O)ccc3O)nc2c1 | 24.3
COc1ccc(S(=O)(=O)N2CCN(C(=O)c3c(C)nn(-c4ccccc4)c3Cl)CC2)cc1 | -19.4
O=C(COC(=O)CC1CC2CCC1C2)NC(=O)NCc1ccco1 (stereo not drawn) | -4.89
CCOc1cccc2sc(N(CCN(CC)CC)C(=O)c3cccc([N+](=O)[O-])c3)nc12.Cl | -75
CCOC(=O)C(NCCCCl)c1ccccc1 (stereo not drawn) | 2.53
Cc1ccc(NC(=O)c2ccc3c(=O)n4c(nc3c2)CCCCC4)nc1 | -60.4
Cc1nnc(Nc2ccc(O)cc2)[nH]c1=O | 27.7
CCOc1cc(C(=S)N2CCOCC2)ccc1OC(=O)c1cccc(C)c1 | -42
Fc1ccc(-c2csc(/C=C/c3ccc4c(c3)OCO4)n2)cc1 | 13.2

SMILES | hERG current change (%, negative = inhibition) at 10uM [%]
CC1(c2ccccc2)NC(=O)N(CC(=O)Nc2ccccc2C(=O)NC2CC2)C1=O (stereo not drawn) | -22.5
O=C(C1CCCN(Cc2ccc([N+](=O)[O-])cc2)C1)N1CCCCC1.O=C(O)C(=O)O (stereo not drawn) | -28.4
O=[N+]([O-])c1ccc(Nc2nc(NCCO)nc(N3CCCC3)n2)cc1 | -58.3
O=[N+]([O-])c1ccc(CNc2cccc(F)c2)s1 | -32.3
CN1C(C(=O)NCc2ccccc2)CC2Cn3c(nc4cc5ccccc5cc43)C21 (stereo not drawn) | -67.9
C=C(C)CCC1(C)NC(=O)N(c2ccccc2)N1 (stereo not drawn) | -4.03
Cc1cc(=O)n2nc(N3CCC(C(=O)NCc4ccc(Cl)cc4)CC3)sc2n1 | -70
COc1ccc(-c2cnnn2-c2ccc(NC(=O)/C=C/c3ccc(OC)c(OC)c3)cc2)cc1 | -5.92
CCc1cccc(C)c1NC(=O)CN(C)Cc1ccccc1F.O=C(O)C(=O)O | -23.8
Cc1cc(OCC(O)CN)ccc1Cl (stereo not drawn) | 8.74
COc1ccc(OC)c(S(=O)(=O)ON2C(=O)c3ccccc3C2=O)c1 | 6.82
CCn1c(N2CCN(C(=S)Nc3ccc(OC)cc3)CC2)nc2ccccc21 | -68.3
Cc1cc(C(=O)N/N=C/c2ccc(Cl)c([N+](=O)[O-])c2)c(C)n1-c1ccc(F)cc1 | -2.41
COC(=O)Nc1ccc(S(=O)(=O)N2CCC(C(=O)N(C)C3CCCCC3)CC2)cc1 | 9.22
CCCC(=O)Nc1cccc(-c2cn3ccsc3n2)c1 | -47.5
CC(C)CC(=O)N1CCC(N2CCN(c3ccccc3)CC2)CC1 | -12
CCC(c1nnnn1CCOC)N1CCN(C(=O)c2ccco2)CC1.Cl (stereo not drawn) | 9.17
CCN(CC)CCCNc1nc2cc(OC)c(OC)cc2c2nc(-c3ccccc3)nn12 | -7.77
Cc1ccccc1CNC(=O)C1CCC(=O)N(Cc2cccc(F)c2)C1 (stereo not drawn) | -8.38
COC(=O)[C@@]1(Cc2ccc(F)cc2)[C@H]2c3cc(C(=O)N(C)C)n(Cc4ccccn4)c3C[C@H]2CN1C(=O)c1ccccc1 | -53.4
O=C(NCCc1ccccc1)C(NS(=O)(=O)c1cccc2nsnc12)c1ccccc1 (stereo not drawn) | -25.4
O=C1CC(c2ccccc2)CN1C(=O)c1cncc(Br)c1 (stereo not drawn) | 5.75
NC(=O)c1cc(S(=O)(=O)Nc2ccccc2)cs1 | 1.39
O=C(COC(=O)C1CCN(S(=O)(=O)c2cccs2)CC1)NCc1ccc(F)cc1 | -49.7
CC(=O)Nc1cc(C(=O)N2CCC3(CC2)OCCO3)ccc1Sc1ccc(F)cc1 | 2.37
Cc1ccc(S[C@@H](CCN2CC[C@H](NC(=O)OCc3ccccc3)CCC2=O)c2ccccc2)cc1 | -26.1
CCN1CCN(C(c2cccs2)C(C)NC(=O)Oc2ccccc2)CC1 (stereo not drawn) | -38.5
